# About 83,000 compounds went through this panel and 20% of them were active in at least one assay; those are over-represented in the sample as a whole.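 Growth was measured after 48 h exposure to one concentration of compound in 96-well plates. Values under 10 count as active.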 Values without a mark were called inactive. Activity calls are given as the source filed them.
# How the values were obtained:
# Test in all cases: NCI-60 one-dose screen, 48 h (100 = growth as untreated, 0 = no growth, -100 = all killed)
# Conditions in all cases: 10 µM unless noted
# [1] = test system: NCI-H23 lung
# [2] = test system: NCI-H226 lung
# [3] = test system: NCI-H322M lung
# [4] = test system: HOP-62 NSCLC
# [5] = test system: NCI-H460 lung
# [6] = test system: HOP-92 NSCLC
# [7] = test system: NCI-H522 lung
# [8] = test system: A549/ATCC NSCLC
# [9] = test system: 786-0 renal
# [10] = test system: COLO 205 colon
# [11] = test system: DU-145 prostate
# [12] = test system: K-562 leukemia
# [13] = test system: MALME-3M melanoma
# [14] = test system: MDA-MB-231 breast
# [15] = test system: RXF 393 renal
# [16] = test system: SF-268 CNS
# [17] = test system: SF-295 CNS
# [18] = test system: SF-539 CNS
# [19] = test system: M14 melanoma
Compound,growth [1],growth [2],growth [3],growth [4],growth [5],growth [6],growth [7],growth [8],growth [9],growth [10],growth [11],growth [12],growth [13],growth [14],growth [15],growth [16],growth [17],growth [18],growth [19]
O=c1[nH]c(CN2CCN(c3ccccc3F)CC2)nc2sc3c(c12)CCC3,105%,102%,98.9%,92.4%,123%,89%,98.7%,110%,95.8%,91.9%,109%,109%,96.4%,96.3%,160%,121%,144%,98.6%,108%
CCC(c1cccc(Br)c1)C(C(=O)O)c1ccc(OC)cc1 (centres undefined),102%,108%,111%,96.1%,107%,93.6%,91.5%,102%,104%,120%,116%,77.6%,101%,111%,118%,105%,108%,104%,86.5%
COc1cc(C2CC(c3c(C)[n+]([O-])c4ccccc4[n+]3[O-])=NN2)cc(OC)c1OC (centres undefined),99.6%,100%,119%,106%,112%,87.8%,104%,113%,102%,102%,112%,106%,112%,104%,-20.2% (active),112%,103%,124%,101%
C=C1C(=O)O[C@H]2[C@H]1CC/C(COC(=O)NCc1cc(OC)cc(OC)c1)=C\CC[C@@]1(C)O[C@@H]21,20.8%,13.2%,73.4%,44.9%,34.9%,-21.6% (active),-52.7% (active),51.2%,-37.7% (active),-64.9% (active),-6.21% (active),3.43% (active),-44.1% (active),-5.09% (active),-41.9% (active),21.4%,81.4%,5.25% (active),-31% (active)
COc1ncc(-c2ccc3ncnc(Nc4cccc(Cl)c4)c3c2)cc1NS(=O)(=O)CCN1CCOCC1,21.4%,22.3%,-17.1% (active),17.5%,10.3%,-26.3% (active),14%,-4.57% (active),10.5%,-6.87% (active),18.6%,45.8%,-19.8% (active),16.4%,-30.7% (active),23%,-24.1% (active),-18.9% (active),18.1%
COc1ccc2c(c1)NC(=O)CN2c1nc(NC2CC2)nc2ccccc12,12.4%,65.7%,40.7%,31.7%,2.27% (active),3.22% (active),-11.9% (active),20.8%,19.6%,-18.9% (active),0.326% (active),8.2% (active),70.3%,14.9%,39.2%,21.9%,0.0109% (active),-15% (active),6.86% (active)
CCSc1nnc(Nc2ccc(C(C)C)cc2)s1,79.3%,75%,97.6%,91.5%,97.5%,92.7%,87.2%,86.5%,86%,86.9%,105%,51.8%,90.7%,92.5%,28%,112%,91.1%,90.4%,95.7%
CC/C=C\C[C@H]1C/C=C2/C(=O)C(Cl)=C[C@@H]2C/C=C\CCCC(=O)O1,-34.1% (active),-11% (active),0.0936% (active),-14.8% (active),-43% (active),-56.8% (active),-60.6% (active),-9.19% (active),-80.7% (active),-59.9% (active),-91% (active),-11.6% (active),-42.6% (active),-13% (active),-90.1% (active),-55.4% (active),-63% (active),-72.6% (active),-47.1% (active)
CC1Cc2c(N(C)C)ncnc2N(C)c2ccc(O)cc21 (centres undefined),92.8%,104%,96.5%,72.8%,97.7%,81.2%,49.1%,85.1%,81.4%,103%,101%,36.5%,89.5%,87.2%,95.2%,87.4%,91.8%,91.3%,73.7%
O=C(Cc1n[nH]c(=O)c2ccccc12)OCc1c(Cl)cccc1Cl,103%,77.5%,107%,69.1%,26.3%,88.2%,98.9%,96.4%,81.6%,112%,130%,46.4%,100%,72.9%,52.5%,60.9%,55.1%,94.9%,97.4%
Cc1cc2c(C(C)C)c(O)c(O)c(C=NCCCCCCC(=O)O)c2c(O)c1-c1c(C)cc2c(C(C)C)c(O)c(O)c(C=NCCCCCCC(=O)O)c2c1O,21.8%,74.7%,38.9%,39.3%,13.1%,13.8%,9.55% (active),30.7%,38.2%,14.6%,51.3%,12.6%,62.8%,39.2%,34.2%,36.2%,11.9%,23.1%,37%
CCOP(=O)(CCN1CCN(CCCCCOc2cc3c(cc2OC)C(=O)N2CCC[C@H]2C=N3)CC1)OCC,104%,114%,140%,109%,75.5%,-47.9% (active),62.7%,93.9%,99.1%,71.4%,91.5%,35.7%,119%,74.3%,46%,57%,97.3%,53.5%,91.8%
CS(=O)(=O)N(c1cc(-c2ccc3ncnc(Nc4cccc(Cl)c4)c3c2)cnc1Cl)S(C)(=O)=O,18.3%,30.1%,-1.94% (active),19.2%,14.1%,-20.5% (active),19.6%,9.62% (active),17.5%,2.1% (active),21.6%,26.5%,-24.7% (active),7.55% (active),-20.1% (active),24%,-4.24% (active),-8.58% (active),21.8%
O=C(Nc1ccc(F)cc1)c1cc([N+](=O)[O-])ccc1O,50.1%,88.3%,64.3%,65.2%,64.2%,15.7%,15.3%,68.1%,80.2%,81.5%,78.3%,45.3%,37.4%,65.9%,68.2%,72.9%,78.6%,47.3%,75.7%
O=S(=O)(NCCCNc1cc(-c2cn(-c3ccccc3)nc2-c2cccc(O)c2)ccn1)c1cccc2ccccc12,44.9%,38.7%,44.3%,47.3%,18%,11.8%,44.5%,35.8%,-9.71% (active),-65.5% (active),49.7%,1.39% (active),-1.89% (active),4.29% (active),32.1%,39.9%,-19.9% (active),33.3%,28.2%
Cc1cc2c(C(C)C)c(O)c(O)c(C=NCCCCC(=O)O)c2c(O)c1-c1c(C)cc2c(C(C)C)c(O)c(O)c(C=NCCCCC(=O)O)c2c1O,33.8%,85.2%,46%,50%,23.8%,22.6%,23.4%,49.1%,49.1%,41.1%,63.8%,26.4%,78.8%,40%,57%,44.2%,27.3%,42.2%,66.9%

# — PubChem BioAssay (NCI)
